According to the supplement of paper PMC11732987, “Enantioselective OTUD7B fragment discovery through chemoproteomics screening and high-throughput optimisation” (Communications Chemistry, 2025):

Key:
Test in all cases: log2 ratio of Biotin-Ahx-Ub-VS probe labelling (fragment/DMSO); higher = less target engagement (more negative = stronger competition), active = hit call of the paper (q ≤ 0.05, log2 ratio ≤ -1)
Conditions in all cases: compound concentration: 200 uM; treatment time: 3 h
USP19 = target: T1, USP19 (UniProt O94966)
T1 sequence (whole entry): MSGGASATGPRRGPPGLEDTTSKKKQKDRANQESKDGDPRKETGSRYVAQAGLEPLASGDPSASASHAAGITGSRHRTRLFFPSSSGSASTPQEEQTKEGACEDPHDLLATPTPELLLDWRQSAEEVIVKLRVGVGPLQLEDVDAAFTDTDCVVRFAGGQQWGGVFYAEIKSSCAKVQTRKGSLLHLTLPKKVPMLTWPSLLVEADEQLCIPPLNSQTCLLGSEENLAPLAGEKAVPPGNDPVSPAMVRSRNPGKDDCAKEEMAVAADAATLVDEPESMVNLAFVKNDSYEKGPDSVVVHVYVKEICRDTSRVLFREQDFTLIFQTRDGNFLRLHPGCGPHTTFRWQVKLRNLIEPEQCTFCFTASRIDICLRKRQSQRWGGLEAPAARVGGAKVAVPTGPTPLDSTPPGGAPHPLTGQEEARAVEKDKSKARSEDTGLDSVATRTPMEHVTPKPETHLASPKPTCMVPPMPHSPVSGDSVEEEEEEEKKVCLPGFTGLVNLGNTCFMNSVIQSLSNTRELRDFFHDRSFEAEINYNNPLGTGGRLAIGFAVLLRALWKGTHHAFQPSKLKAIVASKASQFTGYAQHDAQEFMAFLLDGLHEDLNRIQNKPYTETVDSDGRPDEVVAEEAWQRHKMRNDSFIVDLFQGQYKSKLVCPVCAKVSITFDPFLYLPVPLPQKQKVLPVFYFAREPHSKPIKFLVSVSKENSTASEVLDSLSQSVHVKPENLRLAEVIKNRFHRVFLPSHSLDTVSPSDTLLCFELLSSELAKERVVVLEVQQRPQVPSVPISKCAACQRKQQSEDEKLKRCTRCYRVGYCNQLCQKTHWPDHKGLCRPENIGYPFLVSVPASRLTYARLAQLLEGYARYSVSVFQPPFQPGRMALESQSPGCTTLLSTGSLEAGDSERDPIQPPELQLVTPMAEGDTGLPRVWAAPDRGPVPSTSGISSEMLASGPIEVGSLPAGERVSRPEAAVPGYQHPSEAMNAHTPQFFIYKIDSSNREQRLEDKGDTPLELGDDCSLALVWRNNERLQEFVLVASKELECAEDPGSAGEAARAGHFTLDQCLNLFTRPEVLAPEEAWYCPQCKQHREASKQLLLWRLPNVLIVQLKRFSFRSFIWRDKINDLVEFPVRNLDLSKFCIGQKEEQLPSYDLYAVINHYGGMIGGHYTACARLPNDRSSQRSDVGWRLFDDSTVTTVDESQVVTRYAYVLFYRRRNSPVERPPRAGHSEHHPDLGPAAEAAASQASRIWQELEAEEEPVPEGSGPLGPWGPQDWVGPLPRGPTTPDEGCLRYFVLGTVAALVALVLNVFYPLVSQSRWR
Procedure, shortened: (§1)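 Labelling with Biotin-Ahx-Ub-VS (0.5 µM final, 1 h) followed a 3 h triplicate treatment of HEK293T lysate (495 µg per sample, Tris/CHAPS/IGEPAL buffer with protease inhibitors) with fragment at 200 µM or vehicle. Labelled DUBs were NeutrAvidin-enriched, digested with LysC and trypsin, and run by diaPASEF LC-MS/MS. The values, average log2 fragment/vehicle ratios by unpaired t-test, come from global-median-normalised Spectronaut label-free quantities. Proteins with ≥2 unique peptides were used.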

USP22 = target: T2, USP22 (UniProt Q9UPT9)
T2 sequence (whole entry): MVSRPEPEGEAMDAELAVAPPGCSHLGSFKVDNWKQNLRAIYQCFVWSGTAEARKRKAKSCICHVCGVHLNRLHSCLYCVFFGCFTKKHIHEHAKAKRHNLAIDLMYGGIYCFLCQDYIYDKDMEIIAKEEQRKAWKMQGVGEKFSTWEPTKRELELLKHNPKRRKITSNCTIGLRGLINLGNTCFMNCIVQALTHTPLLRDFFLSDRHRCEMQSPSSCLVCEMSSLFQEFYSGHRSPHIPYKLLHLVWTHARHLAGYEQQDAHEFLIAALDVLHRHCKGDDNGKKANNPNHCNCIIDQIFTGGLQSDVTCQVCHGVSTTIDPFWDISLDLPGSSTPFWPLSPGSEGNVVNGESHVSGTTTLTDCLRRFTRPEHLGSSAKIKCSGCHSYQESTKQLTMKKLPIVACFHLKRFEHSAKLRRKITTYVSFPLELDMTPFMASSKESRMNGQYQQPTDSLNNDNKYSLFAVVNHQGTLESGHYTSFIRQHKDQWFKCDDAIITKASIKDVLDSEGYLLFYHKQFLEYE
Procedure, shortened: as §1

USP24 = USP24 (UniProt Q9UPU5)
Procedure, shortened: as §1

USP25 = target: T3, USP25 (UniProt Q9UHP3)
T3 sequence (whole entry): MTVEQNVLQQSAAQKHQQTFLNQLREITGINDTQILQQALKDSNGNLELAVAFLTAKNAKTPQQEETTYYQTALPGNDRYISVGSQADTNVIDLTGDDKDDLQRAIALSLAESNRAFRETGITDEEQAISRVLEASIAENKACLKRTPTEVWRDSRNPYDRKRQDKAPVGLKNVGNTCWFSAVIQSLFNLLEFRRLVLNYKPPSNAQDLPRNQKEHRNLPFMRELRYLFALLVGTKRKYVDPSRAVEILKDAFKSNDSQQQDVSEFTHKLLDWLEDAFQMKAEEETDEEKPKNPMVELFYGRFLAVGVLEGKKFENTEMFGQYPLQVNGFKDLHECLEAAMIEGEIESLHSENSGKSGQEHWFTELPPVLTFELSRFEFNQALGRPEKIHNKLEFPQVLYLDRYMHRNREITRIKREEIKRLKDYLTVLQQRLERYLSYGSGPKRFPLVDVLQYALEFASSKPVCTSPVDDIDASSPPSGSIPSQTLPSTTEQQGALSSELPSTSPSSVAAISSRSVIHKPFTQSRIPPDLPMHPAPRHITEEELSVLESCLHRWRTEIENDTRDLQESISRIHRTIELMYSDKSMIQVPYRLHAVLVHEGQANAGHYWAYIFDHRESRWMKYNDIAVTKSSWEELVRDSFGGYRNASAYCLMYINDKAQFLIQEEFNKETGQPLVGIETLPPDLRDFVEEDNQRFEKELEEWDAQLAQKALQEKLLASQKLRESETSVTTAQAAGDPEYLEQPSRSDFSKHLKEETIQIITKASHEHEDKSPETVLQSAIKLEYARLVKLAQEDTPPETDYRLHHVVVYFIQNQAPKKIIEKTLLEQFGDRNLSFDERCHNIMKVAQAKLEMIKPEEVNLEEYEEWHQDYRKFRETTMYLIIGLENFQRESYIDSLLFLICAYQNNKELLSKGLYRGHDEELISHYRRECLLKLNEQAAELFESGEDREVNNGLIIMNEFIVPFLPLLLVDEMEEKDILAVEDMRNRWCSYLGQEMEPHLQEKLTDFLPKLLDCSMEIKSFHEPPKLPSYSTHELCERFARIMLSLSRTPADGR
Procedure, shortened: as §1

USP28 = target: T4, USP28 (UniProt Q96RU2)
T4 sequence (whole entry): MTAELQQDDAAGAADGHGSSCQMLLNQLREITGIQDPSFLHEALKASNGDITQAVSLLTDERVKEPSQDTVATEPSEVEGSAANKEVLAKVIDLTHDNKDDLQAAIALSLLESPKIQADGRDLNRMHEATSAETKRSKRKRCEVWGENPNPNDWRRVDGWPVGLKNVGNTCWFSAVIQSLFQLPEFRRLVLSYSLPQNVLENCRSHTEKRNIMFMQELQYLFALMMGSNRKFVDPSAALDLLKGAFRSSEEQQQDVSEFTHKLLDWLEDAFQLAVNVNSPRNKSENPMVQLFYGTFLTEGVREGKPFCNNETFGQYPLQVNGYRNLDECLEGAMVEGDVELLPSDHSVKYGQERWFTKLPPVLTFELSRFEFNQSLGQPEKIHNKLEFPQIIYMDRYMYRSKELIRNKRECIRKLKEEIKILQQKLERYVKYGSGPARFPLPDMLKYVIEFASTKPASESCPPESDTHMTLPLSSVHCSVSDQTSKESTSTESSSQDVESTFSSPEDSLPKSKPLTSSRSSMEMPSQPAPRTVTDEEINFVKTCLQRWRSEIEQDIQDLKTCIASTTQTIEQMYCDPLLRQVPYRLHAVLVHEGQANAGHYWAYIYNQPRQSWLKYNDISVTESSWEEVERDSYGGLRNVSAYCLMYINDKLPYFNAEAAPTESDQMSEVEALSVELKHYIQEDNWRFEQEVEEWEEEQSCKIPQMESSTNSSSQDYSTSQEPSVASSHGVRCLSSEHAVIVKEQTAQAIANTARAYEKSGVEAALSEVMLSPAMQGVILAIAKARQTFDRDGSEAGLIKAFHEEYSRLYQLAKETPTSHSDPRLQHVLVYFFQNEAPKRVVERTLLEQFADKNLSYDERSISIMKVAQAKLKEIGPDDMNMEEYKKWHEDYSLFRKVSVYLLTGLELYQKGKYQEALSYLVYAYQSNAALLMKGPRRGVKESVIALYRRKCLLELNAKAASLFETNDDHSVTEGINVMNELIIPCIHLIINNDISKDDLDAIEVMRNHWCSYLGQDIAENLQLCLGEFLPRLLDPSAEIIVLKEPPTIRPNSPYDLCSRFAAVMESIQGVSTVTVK
Procedure, shortened: as §1

Measured: log2 ratio of Biotin-Ahx-Ub-VS probe labelling

Sequence of USP24 (Q9UPU5 whole entry): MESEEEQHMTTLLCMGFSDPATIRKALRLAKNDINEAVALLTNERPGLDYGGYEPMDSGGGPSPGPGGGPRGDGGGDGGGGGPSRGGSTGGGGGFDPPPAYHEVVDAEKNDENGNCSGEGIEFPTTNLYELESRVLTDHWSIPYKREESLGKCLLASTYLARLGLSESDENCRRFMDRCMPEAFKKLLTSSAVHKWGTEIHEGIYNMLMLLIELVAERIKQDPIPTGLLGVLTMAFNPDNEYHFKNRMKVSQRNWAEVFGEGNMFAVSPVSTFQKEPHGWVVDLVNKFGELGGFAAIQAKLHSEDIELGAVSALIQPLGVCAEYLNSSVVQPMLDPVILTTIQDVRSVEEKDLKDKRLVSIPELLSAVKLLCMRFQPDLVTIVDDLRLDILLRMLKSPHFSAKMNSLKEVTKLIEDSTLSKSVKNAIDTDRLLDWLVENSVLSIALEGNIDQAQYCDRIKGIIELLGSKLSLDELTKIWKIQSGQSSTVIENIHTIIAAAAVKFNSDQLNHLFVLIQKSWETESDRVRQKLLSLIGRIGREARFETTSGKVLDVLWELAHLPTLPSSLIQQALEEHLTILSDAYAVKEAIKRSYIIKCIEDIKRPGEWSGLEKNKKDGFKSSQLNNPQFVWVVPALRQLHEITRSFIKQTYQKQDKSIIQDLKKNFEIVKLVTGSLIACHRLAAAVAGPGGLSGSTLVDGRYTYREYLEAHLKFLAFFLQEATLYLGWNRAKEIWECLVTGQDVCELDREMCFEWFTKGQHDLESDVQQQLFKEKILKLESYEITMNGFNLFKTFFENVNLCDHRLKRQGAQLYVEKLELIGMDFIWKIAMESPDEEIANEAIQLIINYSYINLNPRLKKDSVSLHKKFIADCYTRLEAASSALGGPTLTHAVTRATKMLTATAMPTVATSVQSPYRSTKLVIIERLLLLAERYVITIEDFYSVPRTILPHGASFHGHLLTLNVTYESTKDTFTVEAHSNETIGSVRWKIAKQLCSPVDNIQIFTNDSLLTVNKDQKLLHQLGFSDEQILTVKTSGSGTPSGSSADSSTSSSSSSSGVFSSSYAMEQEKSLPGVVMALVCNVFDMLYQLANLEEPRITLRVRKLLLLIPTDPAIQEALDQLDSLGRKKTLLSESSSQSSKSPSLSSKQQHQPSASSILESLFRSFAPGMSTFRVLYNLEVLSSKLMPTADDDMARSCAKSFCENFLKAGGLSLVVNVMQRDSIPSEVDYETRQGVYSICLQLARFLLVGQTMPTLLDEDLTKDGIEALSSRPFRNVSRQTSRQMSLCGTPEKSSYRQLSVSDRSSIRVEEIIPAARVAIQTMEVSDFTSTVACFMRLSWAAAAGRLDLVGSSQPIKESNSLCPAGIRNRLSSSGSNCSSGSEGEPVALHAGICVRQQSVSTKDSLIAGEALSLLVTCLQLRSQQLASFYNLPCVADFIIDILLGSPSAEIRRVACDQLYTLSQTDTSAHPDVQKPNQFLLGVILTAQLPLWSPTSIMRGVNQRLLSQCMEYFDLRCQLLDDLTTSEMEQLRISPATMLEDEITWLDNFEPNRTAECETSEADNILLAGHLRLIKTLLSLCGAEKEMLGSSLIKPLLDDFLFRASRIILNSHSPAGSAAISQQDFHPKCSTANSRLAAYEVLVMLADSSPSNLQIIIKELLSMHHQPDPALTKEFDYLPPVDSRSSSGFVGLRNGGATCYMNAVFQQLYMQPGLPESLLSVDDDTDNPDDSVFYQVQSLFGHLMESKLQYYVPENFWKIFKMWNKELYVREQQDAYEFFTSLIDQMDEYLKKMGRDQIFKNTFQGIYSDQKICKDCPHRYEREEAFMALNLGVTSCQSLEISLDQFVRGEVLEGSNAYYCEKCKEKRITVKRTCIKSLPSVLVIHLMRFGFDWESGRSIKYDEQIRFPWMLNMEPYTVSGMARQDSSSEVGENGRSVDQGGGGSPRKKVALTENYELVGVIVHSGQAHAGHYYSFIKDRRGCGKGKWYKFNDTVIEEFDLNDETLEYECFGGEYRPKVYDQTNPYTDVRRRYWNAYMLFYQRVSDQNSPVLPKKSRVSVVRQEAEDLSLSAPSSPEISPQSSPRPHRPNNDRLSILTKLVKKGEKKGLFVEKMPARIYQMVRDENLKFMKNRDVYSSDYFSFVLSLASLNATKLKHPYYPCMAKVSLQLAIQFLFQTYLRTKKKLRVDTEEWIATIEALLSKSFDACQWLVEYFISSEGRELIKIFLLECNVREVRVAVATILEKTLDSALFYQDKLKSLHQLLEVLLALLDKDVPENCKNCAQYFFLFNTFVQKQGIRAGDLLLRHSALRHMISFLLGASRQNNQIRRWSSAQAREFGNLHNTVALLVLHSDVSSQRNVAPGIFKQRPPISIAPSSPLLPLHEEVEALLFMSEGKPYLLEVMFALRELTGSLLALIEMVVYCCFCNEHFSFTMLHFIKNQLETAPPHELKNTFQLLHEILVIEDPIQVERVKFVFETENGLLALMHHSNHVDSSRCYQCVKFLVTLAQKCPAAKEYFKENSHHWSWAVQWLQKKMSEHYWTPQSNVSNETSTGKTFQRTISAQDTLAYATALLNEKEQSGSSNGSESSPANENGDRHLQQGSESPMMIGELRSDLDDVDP

CC(NC(=O)CCl)c1cc2n(n1)CCCC2.Cl (stereo not given)
inactive: USP19 -0.153 | USP22 0.0191 | USP24 -0.262 | USP25 -0.378 | USP28 -0.582
